# “And” between values parts separate entries of the source, which are not always exact repeats. Identical values can stand only once. The source made the active and inactive calls. Unless noted, no rule for the calls is given here.
# How the values were obtained:
# [1] = test system: XIP peptide (Xip251-270) binding; assay: XIP fragment 251-270 binding compounds – biochemical, small-molecule microarray, fluorescence 635/667 nm, 0.1 µg/mL protein, primary screen (AID 1182); conditions: fluorescent protein binding, 635 nm, higher = more signal, called active from +8 up or from −8 down
# XIP peptide (Xip251-270) = assay: compounds binding XIP fragment 251-270 – biochemical, small-molecule microarray, fluorescence 635/667 nm, 0.5 µg/mL protein, primary screen (AID 1183); conditions: fluorescence 635 nm, higher = more signal
# [2] = blood-stage malaria parasite viability loss – strain 3D7, DAPI fluorescence, 100 nL, primary screen (AID 1184);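 also: parasites grown inside human red blood cells in medium with human serum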; conditions: P. falciparum 3D7 growth, 3 d, higher = more signal
# [3] = target: Homeobox protein Hox-A13 (Mus musculus) (UniProt Q62424); assay: disruptors of Hoxa13 oligonucleotide interaction – biochemical, fluorescence polarization, labeled oligonucleotide, primary screen (AID 1185); conditions: Hoxa13:DNA binding, 15 min, higher = more signal, called active from +8 up or from −8 down
# [4] = blockers of DNA damage checkpoint Chk1 activation – imaging, HeLa, hydroxyurea, phospho-Chk1 antibody, percent positive cells, primary screen (AID 1186); conditions: hydroxyurea-induced phospho-Chk1 immunofluorescence imaging, higher = more signal
# [5] = blockers of DNA damage checkpoint Chk1 activation – imaging, HeLa, hydroxyurea, phospho-Chk1 nuclear intensity, primary screen (AID 1187); conditions: hydroxyurea-induced phospho-Chk1 immunofluorescence imaging, higher = more signal
# Chain of Homeobox protein Hox-A13 (Mus musculus) (Q62424 whole entry, looked up): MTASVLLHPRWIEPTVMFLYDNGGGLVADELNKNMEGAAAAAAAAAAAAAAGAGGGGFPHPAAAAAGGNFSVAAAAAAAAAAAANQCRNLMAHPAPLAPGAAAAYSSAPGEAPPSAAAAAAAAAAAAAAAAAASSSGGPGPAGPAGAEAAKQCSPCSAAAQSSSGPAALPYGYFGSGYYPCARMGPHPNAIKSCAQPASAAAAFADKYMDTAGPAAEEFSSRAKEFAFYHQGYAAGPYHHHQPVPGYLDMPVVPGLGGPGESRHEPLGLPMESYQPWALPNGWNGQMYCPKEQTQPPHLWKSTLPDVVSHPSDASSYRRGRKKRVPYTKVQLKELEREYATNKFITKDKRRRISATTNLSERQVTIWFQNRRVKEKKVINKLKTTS
SMILES,composite z-score [1],composite z-score (XIP peptide (Xip251-270)),z-score [2],z-score [3],z-score [4],z-score [5]
CC(C)[Si]1(C(C)C)OCc2cc(CCCc3cc4c(c(CCc5ccccc5)n3)[Si](C(C)C)(C(C)C)OC4)nc(CCc3ccccc3)c21,-0.189 (inactive) and -0.0317 (inactive),-1.31 and -0.189,0.0742 and 1.55,-1.38 (inactive) and -0.138 (inactive),-0.72 (inactive) and 0.618 (inactive),-0.625 (inactive) and -0.0158 (inactive)
CC(C)[Si]1(C(C)C)OCc2cc(C3CC3)nc(CCc3ccccc3)c21,1.11 (inactive) and 0.0908 (inactive),-0.663 and -0.481,-0.541 and 0.653,-0.448 (inactive) and 0.438 (inactive),0.0389 (inactive) and 0.993 (inactive),0.579 (inactive) and 0.548 (inactive)
CC(CO)N1C(=O)[C@@H]2C3C(=O)OCCC=C[C@H]3OC23C=CCN(Cc2ccccc2)C(=O)[C@@H]13 (some centres undefined),-0.05 (inactive) and 0.127 (inactive),-0.4 and -0.181,-1.1 and -0.233,-5.29 (inactive) and -4.45 (inactive),-0.769 (inactive) and -0.0621 (inactive),-0.426 (inactive) and -0.217 (inactive)
C=CCN1C(=O)[C@]2(O[C@H](CCn3cc(CCO)nn3)[C@@H]([Si](C)(C)c3ccc(OC)cc3)[C@@H]2C)c2cc(N3C(=O)c4cccc5cccc3c45)ccc21,0.0184 (inactive) and 0.416 (inactive),0.577 and 0.719,-2.67 and -2.76,-5.18 (inactive) and -5.57 (inactive),-1.98 (inactive) and -1.13 (inactive),-1.8 (inactive) and -1.3 (inactive)
C=CCN(Cc1ccccc1)C(=O)C1N(CCOCCO)C(=O)C2C(C(=O)O)C3C=CC21O3 (centres undefined),0.463 (inactive) and -0.202 (inactive),-1.03 and -0.657,-0.506 and -0.253,0.429 (inactive) and -0.659 (inactive),-0.0844 (inactive) and 1.49 (inactive),0.031 (inactive) and 1.13 (inactive)
C=CCN(CCCCC)C(=O)C(c1cccs1)N(C(=O)/C=C\C(=O)O)c1c(Cl)cccc1CO (centres undefined),-0.527 (inactive) and 0.809 (inactive),-1.88 and -0.229,0.114 and -0.445,-0.0384 (inactive) and -1.57 (inactive),0.79 (inactive) and 0.313 (inactive),0.728 (inactive) and 0.468 (inactive)
CCCCN1CC=CC23O[C@@H]4C=CCCOC(=O)C4[C@H]2C(=O)N(C(C)CO)[C@@H]3C1=O (some centres undefined),-0.0981 (inactive) and -0.455 (inactive),-0.41 and -0.585,0.0728 and -0.271,-5.84 (inactive) and -4.77 (inactive),0.34 (inactive) and -0.204 (inactive),0.293 (inactive) and -0.258 (inactive)
C=CCN(Cc1ccccc1)C(=O)C1N(CCCCCCO)C(=O)C2C(C(=O)O)C3C=CC21O3 (centres undefined),-0.0934 (inactive) and -0.383 (inactive),-0.673 and 0.372,0.865 and 1.05,-0.888 (inactive) and 0.0908 (inactive),0.909 (inactive) and 0.53 (inactive),0.798 (inactive) and 0.751 (inactive)
C=C[C@H](OC)[C@@H](O)c1ccc(OCCO)cc1,0.632 (inactive) and -0.235 (inactive),-1.15 and -0.537,0.0026 and 0.809,-0.791 (inactive) and -0.187 (inactive),0.228 (inactive) and 0.524 (inactive),0.0287 (inactive) and 0.865 (inactive)
C=CCN(CCCC)C(=O)C(c1cccs1)N(C(=O)/C=C\C(=O)O)c1ccc(CCO)cc1 (centres undefined),1.82 (inactive) and -0.761 (inactive),-0.319 and -1.84,0.28 and 0.445,-1.28 (inactive) and -0.734 (inactive),0.655 (inactive) and -0.177 (inactive),1.04 (inactive) and 0.345 (inactive)
C=CCN(CCCC)C(=O)C1N(CCCCCCO)C(=O)C2C(C(=O)O)C3C=CC21O3 (centres undefined),-0.489 (inactive) and -0.198 (inactive),-0.838 and -0.558,1.51 and 1.68,-0.284 (inactive) and -0.72 (inactive),0.527 (inactive) and 1.03 (inactive),0.977 (inactive) and 1.09 (inactive)
C[N+](C)(C)CCCCCCNC(=O)[C@H]1C[C@H]2C(=O)N[C@@H](CCCC[N+](C)(C)C)C(=O)N2[C@H]1c1ccc(O)cc1,0.0514 (inactive) and -0.283 (inactive),0.0535 and -0.189,-1.28 and 0.581,0.627 (inactive) and -1.31 (inactive),-0.563 (inactive) and 0.0546 (inactive),-0.225 (inactive) and -0.0689 (inactive)
CC[C@@H]1C(Sc2ccccc2)C(C(=O)O)[C@H](c2ccc(C)cc2)N1S(=O)(=O)c1ccc(C)cc1 (some centres undefined),1.07 (inactive) and -0.215 (inactive),0.278 and 0.605,-0.606 and 0.251,-5.66 (inactive) and -4.34 (inactive),-0.114 (inactive) and -0.912 (inactive),-0.369 (inactive) and -0.714 (inactive)
C=CCN(Cc1ccccc1)C(=O)C1N(C(C)(C)CO)C(=O)C2C(C(=O)O)C3C=CC21O3 (centres undefined),0.102 (inactive) and -0.207 (inactive),0.234 and -0.526,0.379 and -0.247,-0.255 (inactive) and -0.187 (inactive),-0.401 (inactive) and -0.113 (inactive),-0.326 (inactive) and -0.297 (inactive)
C=CC[C@@H](O)c1ccc(OCCO)cc1,-0.0335 (inactive) and 0.172 (inactive),0.184 and -0.25,0.667 and 0.717,-0.948 (inactive) and -0.931 (inactive),-0.442 (inactive) and -0.507 (inactive),0.186 (inactive) and -0.0561 (inactive)
CC(CO)N1C(=O)[C@@H]2C3C(=O)OCCC=C[C@H]3OC23C=CCN(c2ccc4ccccc4c2)C(=O)[C@@H]13 (some centres undefined),0.62 (inactive) and -0.143 (inactive),0.713 and 0.135,-0.526 and 0.0547,-6.14 (inactive) and -5.9 (inactive),-0.437 (inactive) and 0.0615 (inactive),0.0032 (inactive) and 0.0969 (inactive)
C=CCN(CCCC)C(=O)C(c1cccs1)N(CCOCCO)C(=O)/C=C\C(=O)O (centres undefined),0.455 (inactive) and 0.476 (inactive),-0.836 and -0.765,0.329 and -0.0611,0.578 (inactive) and 0.724 (inactive),-0.36 (inactive) and 0.442 (inactive),0.132 (inactive) and 1.47 (inactive)
CC(CO)N1C(=O)[C@@H]2C3C(=O)OCCC=C[C@H]3OC23C=CCN(c2ccc(Cl)cc2)C(=O)[C@@H]13 (some centres undefined),0.291 (inactive) and 0.137 (inactive),-0.784 and 0.213,-0.764 and -0.187,-3.34 (inactive) and -6.16 (inactive),0.537 (inactive) and -0.0281 (inactive),0.654 (inactive) and 0.0058 (inactive)
C=CCN(C(=O)C(c1cccs1)N(C(=O)/C=C\C(=O)O)c1ccc(CCO)cc1)c1ccc(OC)cc1 (centres undefined),-0.104 (inactive) and -0.169 (inactive),-0.0376 and -1.95,-0.142 and -0.395,-0.698 (inactive) and -0.535 (inactive),-0.157 (inactive) and 0.581 (inactive),0.686 (inactive) and 0.548 (inactive)

# — PubChem BioAssay
